This passage reports outcome and AC50 results from PubChem BioAssay (EPA / NIEHS).

Values joined by “and” are separate entries in the source; they are usually repeats but may differ in a detail not shown here. Equal entries are not always repeated. Inconclusive results are not listed. A structure can be active in one record and inactive in another. Active and inactive are the calls of the source. The calls were made as follows, unless noted: active = hit-call score of the fitted dose curve at least 0.9, where 1 is the maximum; inconclusive = response in the unintended direction; inactive = score below 0.9.

Assay [1] is described as follows: ATG_TCF_b_cat_CIS: Attagene CIS-FACTORIAL HepG2 Assay for human T-Cell-Factor with beta-catenin (TCF/b-cat) (AID 2282965; active = hit-call score of the fitted dose curve at least 0.9, where 1 is the maximum; inactive = score below 0.9). The conditions noted are these: HepG2 TCF/beta-catenin cis-reporter transcription, actives raise or lower the signal. An outline of the steps: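 Endogenous transcription factor activity is captured through cis-promoter reporter constructs transiently introduced into human HepG2 liver cells. Induced reporter mRNA is measured after 24 h and fitted bidirectionally relative to DMSO.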

The nature of assay [2]: ATG_TAL_CIS: Attagene CIS-FACTORIAL HepG2 Assay for human TAL Basal Promoter (AID 2282966; active = hit-call score of the fitted dose curve at least 0.9, where 1 is the maximum; inactive = score below 0.9;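 also: background control endpoint measuring basal TAL promoter reporter mRNA not a specific factor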). The conditions noted are these: HepG2 Attagene cis-factorial TAL promoter reporter; actives raise or lower the signal. In outline: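 Steps: transfect HepG2 with multiple reporter transcription units; dose 24 h; isolate RNA, reverse-transcribe, PCR-amplify, label with 6-FAM, digest with HpaI; resolve by capillary electrophoresis. Bidirectional fitting against DMSO baseline.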

Assay [3] can be described thus: ATG_VDRE_CIS: Attagene CIS-FACTORIAL HepG2 Assay for human Vitamin D Receptor Element (VDRE) (AID 2282968; active = hit-call score of the fitted dose curve at least 0.9, where 1 is the maximum; inactive = score below 0.9). The conditions noted are these: HepG2 VDRE cis-reporter transcription, actives raise or lower the signal. In outline: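 In transiently transfected HepG2 liver cells, gain or loss of reporter mRNA after 24 h exposure is scored relative to DMSO, using fluorescence detection by capillary electrophoresis of RT-PCR products.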

Assay [4] has as its target Estrogen receptor (Homo sapiens) (UniProt P03372). Nature of the assay: ATG_ERa_TRANS: Attagene TRANS-FACTORIAL HepG2 Assay for human Estrogen Receptor alpha (ERa) (AID 2282970). The conditions noted are these: HepG2 Attagene TRANS ERa GAL4 reporter, mRNA. An outline of the steps: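 Multiplexed cell-based reporter format in HepG2: chimeric ERa-Gal4 protein drives GAL4-UAS reporter transcription. Fluorescent reporter mRNA quantified by capillary electrophoresis 24 hours after dosing; endpoint fitted as signal gain against DMSO.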

Assay [5] deals with Steroid hormone receptor ERR1 (Homo sapiens) (UniProt P11474). Nature of the assay: ATG_ERRa_TRANS: Attagene TRANS-FACTORIAL HepG2 Assay for human Estrogen-Related Receptor alpha (ERRa) (AID 2282971). The conditions noted are these: HepG2 Attagene TRANS reporter, ERRa transactivation. In outline: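 Signal gain relative to DMSO for an ERRa-Gal4 chimeric receptor, read as reporter mRNA by RT-PCR/capillary electrophoresis. Human HepG2 liver cells, transient multiplex reporter transfection, 24 h chemical exposure.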

Assay [6] addresses X-box-binding protein 1 (Homo sapiens) (UniProt P17861). The assay can be described thus: ATG_Xbp1_CIS: Attagene CIS-FACTORIAL HepG2 Assay for human X-box Binding Protein 1 (XBP1) (AID 2282972; active = hit-call score of the fitted dose curve at least 0.9, where 1 is the maximum; inactive = score below 0.9). The conditions noted are these: HepG2 XBP1 cis-element reporter, Attagene multiplex; actives raise or lower the signal. In outline:
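HepG2 cells transiently transfected with cis-regulated multiple reporter transcription units; endogenous transcription factor activity measured 24 hours after chemical dosing. Reporter mRNA quantified by RT-PCR, 6-FAM primer extension, HpaI digestion and capillary electrophoresis; bidirectional fitting versus DMSO.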

Assay [7] is described as follows: ATG_M_19_TRANS: Attagene TRANS-FACTORIAL HepG2 Assay for M19 Transcription Factor (Internal Marker) (AID 2282974). To be noted: HepG2 Attagene TRANS-FACTORIAL M19 internal marker reporter. In outline:
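Measured here: internal-marker reporter transcript from HepG2 cells transfected with MRTUs, harvested at 24 h. cDNA PCR products were 6-FAM labelled by primer extension, cut with HpaI for 2 h at 37 C, and resolved by CE.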

Assay [8] concerns the target Bile acid receptor (Homo sapiens) (UniProt Q96RI1). Nature of the assay: ATG_FXR_TRANS: Attagene TRANS-FACTORIAL HepG2 Assay for Farnesoid X Receptor (FXR) (AID 2282979).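 Also: hits raise reporter mRNA above DMSO so AC50 marks FXR activation.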 The conditions noted are these: HepG2 Attagene TRANS FXR-GAL4 reporter transcription. An outline of the steps:
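After 24 h chemical treatment of transfected HepG2 cells, GAL4-UAS reporter transcripts driven by an exogenous FXR-GAL4 fusion were measured by RT-PCR and capillary electrophoresis. Increases over DMSO were fitted.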

The target in assay [9] is Oxysterols receptor LXR-beta (Homo sapiens) (UniProt P55055). Nature of the assay: ATG_LXRb_TRANS: Attagene TRANS-FACTORIAL HepG2 Assay for human Liver X Receptor beta (LXRb) (AID 2282981). To be noted: HepG2 Attagene TRANS GAL4-LXRb reporter, mRNA. An outline of the steps: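 Cells: HepG2, transiently transfected with GAL4-UAS reporter units plus LXRb-Gal4 fusion. Treatment: 24 h. Detection: reporter mRNA by RT-PCR, 6-FAM labelling, HpaI digestion, capillary electrophoresis.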

Assay [10] can be described thus: ATG_M_32_TRANS: Attagene TRANS-FACTORIAL HepG2 Assay for M32 Transcription Factor (Internal Marker) (AID 2282984).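 Also: transcript level of a background control reporter unit measured by RT-PCR and capillary electrophoresis.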 The conditions noted are these: HepG2 Attagene TRANS M32 internal marker reporter. In outline: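 Using transiently transfected HepG2 cells exposed to test chemicals for 24 h, reporter transcripts are converted to labelled cDNA fragments and quantified by capillary electrophoresis. DMSO defines the activity baseline.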

Assay [11] deals with Transcriptional activator Myb (Homo sapiens) (UniProt P10242). Nature of the assay: ATG_Myb_CIS: Attagene CIS-FACTORIAL HepG2 Assay for human Myeloblastosis (Myb) Proto-Oncogene Transcription Factor (AID 2282986; active = hit-call score of the fitted dose curve at least 0.9, where 1 is the maximum; inactive = score below 0.9). To be noted: HepG2 Attagene CIS-FACTORIAL Myb reporter transcription; actives raise or lower the signal. An outline of the steps: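 Fluorescence signals from capillary electrophoresis of RT-PCR-amplified reporter cDNA give the read-out. Cells: HepG2 transfected with multiple cis-regulated reporter units. Exposure lasts 24 hours; DMSO defines baseline for gain or loss of signal.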

In assay [12] the target is Nuclear respiratory factor 1 (Homo sapiens) (UniProt Q16656). The assay can be described thus: ATG_NRF1_CIS: Attagene CIS-FACTORIAL HepG2 Assay for human Nuclear Respiratory Factor 1 (NRF1) Orphan Gene (AID 2282987; active = hit-call score of the fitted dose curve at least 0.9, where 1 is the maximum; inactive = score below 0.9). The conditions noted are these: HepG2 NRF1 cis-element reporter, Attagene multiplex; actives raise or lower the signal. In outline: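 Transcriptional reporter readout, one component of a 52-endpoint multiplexed HepG2 panel. Exposure 24 h; mRNA detected via RT-PCR and fluorescent capillary electrophoresis; fitting in both directions against DMSO.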

A short description of assay [13]: ATG_GAL4_TRANS: Attagene TRANS-FACTORIAL HepG2 Assay for GAL4 (Internal Marker) (AID 2282976). To be noted: HepG2 Attagene TRANS GAL4 internal marker reporter. An outline of the steps:
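Liver HepG2 line bearing multiplexed GAL4-UAS reporter constructs; 24 h chemical treatment. Transcripts were quantified as fluorescent fragments on capillary electrophoresis after RT-PCR and HpaI cut, with activity fitted upward from DMSO.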

In assay [14] the target is Estrogen-related receptor gamma (Homo sapiens) (UniProt P62508). Nature of the assay: ATG_ERRg_TRANS: Attagene TRANS-FACTORIAL HepG2 Assay for human Estrogen-Related Receptor gamma (ERRg) (AID 2282977).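 Also: hits increase reporter signal over DMSO so potencies reflect activators.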 To be noted: HepG2 Attagene TRANS reporter, ERRg transactivation. An outline of the steps: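 HepG2 cells transiently transfected with multiplexed GAL4-UAS reporter units and chimeric NR-Gal4 constructs were exposed to test chemicals for 24 h. Reporter mRNA was measured by RT-PCR, 6-FAM primer extension, HpaI digestion and capillary electrophoresis; gain-of-signal versus DMSO.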

Assay [15] concerns the target Hepatocyte nuclear factor 4-alpha (Homo sapiens) (UniProt P41235). Nature of the assay: ATG_HNF4a_TRANS: Attagene TRANS-FACTORIAL HepG2 Assay for human Hepatocyte Nuclear Factor 4 alpha (HNF4a) (AID 2282982). To be noted: HepG2 HNF4a transactivation reporter, mRNA readout. An outline of the steps: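 Transfected HepG2 reporter cells are dosed for 24 h; reporter RNA is reverse-transcribed, amplified, fluorescently labelled and HpaI-digested before CE sizing. Positive-direction fit against DMSO.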

A short description of assay [16]: ATG_M_06_TRANS: Attagene TRANS-FACTORIAL HepG2 Assay for M06 Transcription Factor (Internal Marker) (AID 2282983).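 Also: reporter transcript level by RT-PCR then capillary electrophoresis fluorescence.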 The conditions noted are these: HepG2 Attagene TRANS M06 internal marker reporter. An outline of the steps:
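Internal-marker background readout from a multiplexed TRANS reporter system in HepG2; 24 h dosing; mRNA induction quantified by RT-PCR plus capillary electrophoresis fluorescence; DMSO as negative control and baseline.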

Assay [17] addresses Nuclear receptor subfamily 4 group A member 2 (Homo sapiens) (UniProt P43354). Nature of the assay: ATG_NURR1_TRANS: Attagene TRANS-FACTORIAL HepG2 Assay for human Nuclear Receptor Related Protein 1 (NURR1) (AID 2282985). The conditions noted are these: HepG2 Attagene TRANS reporter, mRNA readout. An outline of the steps:
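Cells: HepG2, transiently transfected. Exposure: 24 h. Detection: fluorescence of labelled RT-PCR products separated by capillary electrophoresis; upward fit versus DMSO.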

Assay [18] in a line: ATG_TGFb_CIS: Attagene CIS-FACTORIAL HepG2 Assay for human Transforming Growth Factor (TGF) (AID 2282967; active = hit-call score of the fitted dose curve at least 0.9, where 1 is the maximum; inactive = score below 0.9). To be noted: HepG2 Attagene CIS TGFb reporter, mRNA transcription; actives raise or lower the signal. An outline of the steps:
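HepG2 cells transiently transfected with cis-promoter-driven multiplexed reporter units; 24 h compound exposure. Reporter mRNA measured by RT-PCR, 6-FAM labeling, HpaI digestion and capillary electrophoresis; bidirectional fit versus DMSO baseline.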

In assay [19] the target is Nuclear receptor subfamily 1 group I member 3 (Homo sapiens) (UniProt Q14994). Nature of the assay: ATG_CAR_TRANS: Attagene TRANS-FACTORIAL HepG2 Assay for human Constitutive Androstane Receptor (CAR) (AID 2282969).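 Also: activators raise reporter mRNA above DMSO so AC50 marks induction.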 To be noted: HepG2 Attagene TRANS-FACTORIAL CAR reporter. In outline: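 Readout is reporter mRNA induction, quantified by fluorescent primer extension and capillary electrophoresis after RT-PCR. Cells were HepG2 transiently carrying chimeric NR-Gal4 constructs with GAL4-UAS reporters, treated for 24 h; activity scored upward from DMSO.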

For assay [20], the target named is Glucocorticoid receptor (Homo sapiens) (UniProt P04150). Nature of the assay: ATG_GR_TRANS: Attagene TRANS-FACTORIAL HepG2 Assay for human Glucocorticoid Receptor (GR) (AID 2282978).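 Also: activators score as hits since higher reporter transcript over DMSO is fitted.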 To be noted: HepG2 Attagene TRANS GR reporter, mRNA transcription. An outline of the steps:
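Measurement of GAL4-UAS-driven reporter mRNA in human HepG2 liver cells 24 h post-dosing, using RT-PCR with fluorescent labelling and capillary electrophoresis; the transfected constructs report exogenous NR-GAL4 chimera activity, fitted upward against DMSO.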

Chain of Nuclear respiratory factor 1 (Homo sapiens) (Q16656 whole entry, looked up): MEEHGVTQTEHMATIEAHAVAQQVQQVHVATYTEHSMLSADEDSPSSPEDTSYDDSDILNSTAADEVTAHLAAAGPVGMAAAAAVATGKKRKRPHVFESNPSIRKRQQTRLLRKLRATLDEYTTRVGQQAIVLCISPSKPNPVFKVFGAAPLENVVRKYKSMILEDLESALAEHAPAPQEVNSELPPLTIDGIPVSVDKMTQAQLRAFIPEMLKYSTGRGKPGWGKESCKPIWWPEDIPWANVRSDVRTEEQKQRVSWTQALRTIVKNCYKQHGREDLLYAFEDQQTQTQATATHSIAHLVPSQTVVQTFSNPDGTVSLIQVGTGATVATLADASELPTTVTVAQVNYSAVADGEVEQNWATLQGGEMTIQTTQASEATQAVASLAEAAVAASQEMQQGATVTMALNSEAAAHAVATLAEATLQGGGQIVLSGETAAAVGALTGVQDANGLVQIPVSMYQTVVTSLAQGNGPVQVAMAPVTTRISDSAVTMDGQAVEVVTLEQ
Chain of X-box-binding protein 1 (Homo sapiens) (P17861 whole entry, looked up): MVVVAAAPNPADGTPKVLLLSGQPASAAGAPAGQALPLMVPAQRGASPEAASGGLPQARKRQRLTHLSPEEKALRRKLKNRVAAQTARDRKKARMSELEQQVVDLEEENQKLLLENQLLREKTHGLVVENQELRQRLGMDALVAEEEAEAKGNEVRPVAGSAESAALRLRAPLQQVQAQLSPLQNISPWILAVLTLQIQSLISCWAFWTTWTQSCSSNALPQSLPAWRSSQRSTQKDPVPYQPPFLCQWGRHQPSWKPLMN
Chain of Bile acid receptor (Homo sapiens) (Q96RI1 whole entry, looked up, the tested form may be a part): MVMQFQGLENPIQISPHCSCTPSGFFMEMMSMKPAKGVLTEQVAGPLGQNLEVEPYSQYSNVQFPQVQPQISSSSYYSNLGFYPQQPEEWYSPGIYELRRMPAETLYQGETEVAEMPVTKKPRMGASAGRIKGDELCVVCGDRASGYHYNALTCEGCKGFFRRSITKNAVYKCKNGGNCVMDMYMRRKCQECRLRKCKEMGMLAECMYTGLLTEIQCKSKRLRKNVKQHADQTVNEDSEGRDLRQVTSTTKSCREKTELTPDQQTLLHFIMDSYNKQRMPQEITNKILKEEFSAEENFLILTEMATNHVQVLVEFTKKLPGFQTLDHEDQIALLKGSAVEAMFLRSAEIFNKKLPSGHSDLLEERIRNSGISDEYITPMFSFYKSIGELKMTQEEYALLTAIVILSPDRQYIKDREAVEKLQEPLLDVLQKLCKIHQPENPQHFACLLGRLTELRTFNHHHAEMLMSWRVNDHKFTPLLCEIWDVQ
Chain of Estrogen-related receptor gamma (Homo sapiens) (P62508 whole entry, looked up, the tested form may be a part): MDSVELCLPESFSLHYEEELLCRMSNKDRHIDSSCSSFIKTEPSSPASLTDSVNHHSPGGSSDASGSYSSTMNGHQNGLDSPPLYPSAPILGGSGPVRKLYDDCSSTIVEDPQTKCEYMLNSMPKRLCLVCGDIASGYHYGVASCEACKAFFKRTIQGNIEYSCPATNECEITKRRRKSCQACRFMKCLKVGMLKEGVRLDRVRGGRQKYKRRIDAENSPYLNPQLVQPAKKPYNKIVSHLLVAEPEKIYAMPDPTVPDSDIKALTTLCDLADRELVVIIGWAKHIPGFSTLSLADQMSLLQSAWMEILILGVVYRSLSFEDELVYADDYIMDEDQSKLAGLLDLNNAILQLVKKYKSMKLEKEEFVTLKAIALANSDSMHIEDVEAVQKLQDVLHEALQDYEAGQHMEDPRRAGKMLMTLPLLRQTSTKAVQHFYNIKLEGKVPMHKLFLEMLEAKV
Chain of Hepatocyte nuclear factor 4-alpha (Homo sapiens) (P41235 whole entry, looked up): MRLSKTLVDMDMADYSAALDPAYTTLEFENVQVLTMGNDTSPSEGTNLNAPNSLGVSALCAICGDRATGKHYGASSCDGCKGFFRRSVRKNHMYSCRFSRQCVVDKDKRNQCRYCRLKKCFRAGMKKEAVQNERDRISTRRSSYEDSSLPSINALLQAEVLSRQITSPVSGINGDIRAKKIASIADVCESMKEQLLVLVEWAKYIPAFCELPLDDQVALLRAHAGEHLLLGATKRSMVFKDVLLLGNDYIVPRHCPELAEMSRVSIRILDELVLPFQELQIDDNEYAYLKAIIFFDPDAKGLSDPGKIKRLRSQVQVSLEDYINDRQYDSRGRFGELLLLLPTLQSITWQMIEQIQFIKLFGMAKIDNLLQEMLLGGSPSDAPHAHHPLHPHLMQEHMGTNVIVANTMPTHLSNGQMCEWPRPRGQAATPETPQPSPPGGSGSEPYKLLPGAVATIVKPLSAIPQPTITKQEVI
Chain of Steroid hormone receptor ERR1 (Homo sapiens) (P11474 whole entry, looked up, the tested form may be a part): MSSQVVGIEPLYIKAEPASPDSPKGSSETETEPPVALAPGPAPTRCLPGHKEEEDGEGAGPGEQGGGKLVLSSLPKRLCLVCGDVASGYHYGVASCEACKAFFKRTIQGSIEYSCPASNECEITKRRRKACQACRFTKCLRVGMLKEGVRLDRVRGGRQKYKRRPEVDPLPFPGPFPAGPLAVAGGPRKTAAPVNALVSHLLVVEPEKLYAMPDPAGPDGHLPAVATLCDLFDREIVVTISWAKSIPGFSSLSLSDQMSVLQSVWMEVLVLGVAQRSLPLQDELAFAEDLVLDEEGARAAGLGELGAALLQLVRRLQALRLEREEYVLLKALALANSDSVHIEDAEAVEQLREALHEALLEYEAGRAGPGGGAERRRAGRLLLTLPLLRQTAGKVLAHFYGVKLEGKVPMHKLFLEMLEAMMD
Chain of Transcriptional activator Myb (Homo sapiens) (P10242 whole entry, looked up): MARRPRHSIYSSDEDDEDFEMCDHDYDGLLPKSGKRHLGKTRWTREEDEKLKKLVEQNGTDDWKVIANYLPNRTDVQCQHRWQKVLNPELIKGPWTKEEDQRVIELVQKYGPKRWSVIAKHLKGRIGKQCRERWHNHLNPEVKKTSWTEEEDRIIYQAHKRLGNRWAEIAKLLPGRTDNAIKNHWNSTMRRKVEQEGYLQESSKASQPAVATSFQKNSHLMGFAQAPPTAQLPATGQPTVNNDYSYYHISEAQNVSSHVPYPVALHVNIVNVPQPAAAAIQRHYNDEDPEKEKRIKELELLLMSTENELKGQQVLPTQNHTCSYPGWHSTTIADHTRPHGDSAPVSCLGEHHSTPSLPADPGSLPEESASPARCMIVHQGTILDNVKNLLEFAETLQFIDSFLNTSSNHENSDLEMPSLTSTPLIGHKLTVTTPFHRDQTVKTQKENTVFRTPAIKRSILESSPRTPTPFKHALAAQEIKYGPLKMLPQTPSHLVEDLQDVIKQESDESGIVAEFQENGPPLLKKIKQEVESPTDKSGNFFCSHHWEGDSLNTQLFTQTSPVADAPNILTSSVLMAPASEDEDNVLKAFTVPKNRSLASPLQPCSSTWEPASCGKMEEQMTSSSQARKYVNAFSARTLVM
Chain of Estrogen receptor (Homo sapiens) (P03372 whole entry, looked up, the tested form may be a part): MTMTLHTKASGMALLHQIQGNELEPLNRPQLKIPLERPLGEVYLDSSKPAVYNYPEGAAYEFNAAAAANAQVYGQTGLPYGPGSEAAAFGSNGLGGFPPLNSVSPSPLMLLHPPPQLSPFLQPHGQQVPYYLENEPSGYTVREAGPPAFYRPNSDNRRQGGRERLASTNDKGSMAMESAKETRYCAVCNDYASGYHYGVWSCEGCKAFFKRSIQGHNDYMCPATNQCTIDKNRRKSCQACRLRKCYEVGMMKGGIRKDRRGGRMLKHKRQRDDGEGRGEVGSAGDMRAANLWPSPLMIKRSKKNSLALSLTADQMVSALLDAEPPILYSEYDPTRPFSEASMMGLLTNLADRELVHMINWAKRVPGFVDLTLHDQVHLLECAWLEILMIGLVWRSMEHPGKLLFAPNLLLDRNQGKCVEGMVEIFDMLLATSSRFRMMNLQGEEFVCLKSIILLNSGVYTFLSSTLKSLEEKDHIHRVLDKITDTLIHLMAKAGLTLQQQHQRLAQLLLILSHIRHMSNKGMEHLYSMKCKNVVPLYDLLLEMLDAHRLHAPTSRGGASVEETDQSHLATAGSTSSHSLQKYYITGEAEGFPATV
Chain of Nuclear receptor subfamily 4 group A member 2 (Homo sapiens) (P43354 whole entry, looked up): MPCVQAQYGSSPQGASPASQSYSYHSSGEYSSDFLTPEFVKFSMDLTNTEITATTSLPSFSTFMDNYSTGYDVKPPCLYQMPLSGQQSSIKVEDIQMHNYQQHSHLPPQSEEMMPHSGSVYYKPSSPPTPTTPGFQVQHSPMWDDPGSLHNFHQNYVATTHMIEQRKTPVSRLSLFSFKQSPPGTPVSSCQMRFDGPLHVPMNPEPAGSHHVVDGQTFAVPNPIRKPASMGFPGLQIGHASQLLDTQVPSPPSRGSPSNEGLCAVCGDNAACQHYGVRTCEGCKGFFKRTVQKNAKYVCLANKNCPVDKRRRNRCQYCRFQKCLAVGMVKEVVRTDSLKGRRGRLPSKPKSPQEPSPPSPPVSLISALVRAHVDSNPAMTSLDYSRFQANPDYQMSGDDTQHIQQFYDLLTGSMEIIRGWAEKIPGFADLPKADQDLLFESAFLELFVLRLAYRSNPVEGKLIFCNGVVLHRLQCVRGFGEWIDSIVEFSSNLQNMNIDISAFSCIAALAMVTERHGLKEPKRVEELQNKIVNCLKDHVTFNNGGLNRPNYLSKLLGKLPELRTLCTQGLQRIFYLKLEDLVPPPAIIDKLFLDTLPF
Chain of Oxysterols receptor LXR-beta (Homo sapiens) (P55055 whole entry, looked up, the tested form may be a part): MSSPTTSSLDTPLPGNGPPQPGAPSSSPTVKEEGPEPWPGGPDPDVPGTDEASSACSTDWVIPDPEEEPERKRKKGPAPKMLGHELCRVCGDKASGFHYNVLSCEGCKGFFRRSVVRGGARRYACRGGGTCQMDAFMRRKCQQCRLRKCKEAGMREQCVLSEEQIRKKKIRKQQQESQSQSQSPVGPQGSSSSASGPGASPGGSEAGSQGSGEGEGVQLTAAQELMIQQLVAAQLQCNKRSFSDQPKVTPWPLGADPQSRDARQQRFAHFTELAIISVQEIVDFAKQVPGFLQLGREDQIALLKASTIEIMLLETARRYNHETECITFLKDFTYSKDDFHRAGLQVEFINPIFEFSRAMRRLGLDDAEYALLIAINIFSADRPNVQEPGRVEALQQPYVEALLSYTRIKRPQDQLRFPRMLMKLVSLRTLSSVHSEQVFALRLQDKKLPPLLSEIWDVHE

On to `CCCCCCCCCCCCN1CCCC1=O`, for which the result in assay [1], in assay [2], in [3], in assay [4], in assay [5] and in [6] was inactive. The outcome in assay [7], in [8], in assay [9], in assay [10], in assay [11] and in assay [12] was inactive.
As for `CCCCCCCCCCCCCC[N+](C)(C)C`, the AC50 (in general, the concentration giving half of the maximal activity seen) was 17.2 µM (active) and 7.58 µM (active) in assay [1]; 25.7 µM (active) in [5]; 6.33 µM (active) in [6]; 43.7 µM (active) and 40.9 µM (active) in assay [15]; 26.9 µM (active) in assay [17]. Besides, the molecule was classed as inactive in assay [2], in [3], in assay [4], in assay [5], in assay [6] and in assay [7]. Also, the molecule was classed as inactive in assay [13], in [14], in assay [8], in assay [16], in assay [10] and in assay [11]. Further, the molecule was called inactive in assay [12].
On to `Cc1cc(C)c(O)c(C)c1`, for which the molecule was called inactive in assay [1], in assay [2], in assay [18], in [19], in assay [6] and in assay [7]. Besides, the molecule was called inactive in [8], in [15], in [16], in [10], in [11] and in assay [12]. In addition, the AC50 in assay [4] is 100 µM (active).
In the case of `CC(=O)CC(C)(C)O`, the molecule was called inactive in assay [1], in assay [2], in assay [3], in [5], in assay [6] and in assay [7]. Further, the molecule was classed as inactive in assay [13], in [14], in assay [20], in assay [9], in [16] and in assay [10]. In addition, the outcome in assay [17], in [11] and in [12] was inactive. In [4], the AC50 was 26.5 µM (active).
